Assay results as given in publication PMC5540273 (PLoS ONE, 2017).

What follows are compounds tested on STK16. Details: concentration: 1 μM, replicates: in singlicate; n = 1.
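Also: KINOMEscan kinase panel screen.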

Compound	%Inh
Cl.c1ccc(-c2n[nH]cc2-c2ccnc(-c3ccc(CN4CCOCC4)cc3)c2)nc1 [GW776245]	17%
Cc1nnc(-c2ccc3occ(-c4ccc(S(C)=O)cc4)c3c2)[nH]1 (stereo not shown)	11%
Cn1ccc2ncnc(Oc3ccc(Nc4nc5ccccc5[nH]4)cc3)c21	15%
COc1cc2ncn(-c3cc(OCC4CCCO4)c(C(N)=O)s3)c2cc1OC (stereo not shown) [GSK204607]	5%
Cc1cccc(-c2nc(-c3ccc(S(C)(=O)=O)cc3)sc2-c2ccnc(NCCc3ccccc3)c2)c1	13%
COC(=O)c1c(-c2ccccc2)c2cc(C(=O)O)ccc2c(=O)n1Cc1ccccc1	22%
Cl.Oc1ccc(-c2nc(-c3ccccc3)[nH]c2-c2ccncc2)cc1 [SB-428218]	16%
CC(=O)Nc1nc2cnc(Nc3cc(NC(=O)c4cccc(CCC#N)c4)ccc3C)nc2s1	17%
O=C(Nc1n[nH]c2nc(-c3nccs3)c(Br)cc12)C1CCCC1 [SB-742609]	0%
CCn1c(-c2ccccn2)nc2cnccc21 [SB-736398]	0%
NC(=O)c1nnc2ccccc2c1N	2%
COc1ccc(Nc2nccc(NCCNC(=O)Nc3ccccc3F)n2)cc1 [GSK1379901]	18%
Cc1cc(N2Cc3ccccc3C2)nc(Nc2ccc(S(=O)(=O)N3CCOCC3)cc2)n1.Cl [GSK1669917]	0%
CC1=C(C(=O)Nc2cc3cn[nH]c3cc2F)C(c2ccc(C(F)(F)F)cc2)CC(=O)N1 (stereo not shown) [GSK429286]	14%
COC(=O)c1c(-c2ccccc2)c2cc(OC)ccc2c(=O)n1Cc1ccccc1	3%
O=C(O)COc1ncnc2cc(-c3ccc4[nH]ncc4c3)sc12	12%
Nc1nc(-c2nccs2)c(-c2ccnc3ccccc23)s1 [GW693542]	32%

Compound	%Inh
Cn1cncc1-c1ccc2ncnc(Nc3ccc(OCc4ccccc4)cc3)c2c1 [GW320571]	5%
O=C(Nc1ccc2c(c1)OCO2)NC1CCN(c2ccnc(Nc3ccc(F)cc3)n2)C1 (stereo not shown) [GSK1379724]	30%
Cc1ccccc1-n1cnc2c(N)ncnc21 [SKF-97510]	21%
Cn1ccc2ncnc(Oc3ccc(NC(=O)Nc4ccccc4)cc3)c21	9%
O=C1NC(=O)C(N2CCc3ccccc32)=C1c1ccccc1Cl [SB-373598]	58%
O=C(Nc1ccccc1)Nc1cccc(Oc2ccc3nccn3n2)c1	0%
Nc1ncnc2[nH]c(-c3ccccc3)nc12 [AH5015]	0%
CS(=O)(=O)c1ccc(-c2c(-c3ncn[nH]3)sc(N3CCOCC3)c2C#N)cc1	7%
Cc1c(O)cccc1Nc1ccnc2ccc(C(F)(F)F)cc12.Cl [GW466413]	0%
CS(=O)(=O)c1ccc(-c2nc3n(c2-c2ccncc2)CCC3)cc1 [SKF-105942]	96.8%
Cc1cc(NCC(c2ccccc2)c2ccccc2)nc(NCc2ccc(C(F)(F)F)cc2)n1 [GW497681]	18%
Cl.NC(=O)c1cccc(Nc2nccc(Nc3ccc(Oc4cccc(Cl)c4)c(Cl)c3)n2)c1 [GW659008]	38%
CC(C)(C)c1ccc(C(=O)Nc2cn3cc(Cl)ccc3n2)cc1	0%
O=c1cc(N2CCOCC2)nc2n(Cc3cccc(Cl)c3Cl)ccn12 [GSK2286295]	5%
CCCc1ccc(S(=O)(=O)NC2CCN(c3ccnc(Nc4ccc(F)cc4)n3)C2)cc1 (stereo not shown) [GSK1379715]	6%
O=S(=O)(c1ccc(-c2ccnc3[nH]ccc23)cc1)N1CCCC1 [GSK846226]	67%
COc1ccc(C2=C(Nc3cccc(C(=O)O)c3)C(=O)NC2=O)cc1 [SB-390765]	10%
